Results reported in the supplement of paper PMC3334620.
The full ranking holds about 33,000 sequences; the median of “E-score (-0.5 to 0.5)” is about -0.054, and the highest 2% start at about 0.39. This is one part of a sample in which the highest values are shown more often than they occur.

Each sequence was assayed against Ylr278c (UniProt Q05854) (assay: PBM E-score (8-mer binding enrichment) (E-score (-0.5 to 0.5)); higher = stronger / more preferred TF binding). Settings: protein concentration: 200 nM; construct: GST-DNA-binding domain.
Chain of UniProt Q05854 (Q05854 whole entry, the tested form may be a part): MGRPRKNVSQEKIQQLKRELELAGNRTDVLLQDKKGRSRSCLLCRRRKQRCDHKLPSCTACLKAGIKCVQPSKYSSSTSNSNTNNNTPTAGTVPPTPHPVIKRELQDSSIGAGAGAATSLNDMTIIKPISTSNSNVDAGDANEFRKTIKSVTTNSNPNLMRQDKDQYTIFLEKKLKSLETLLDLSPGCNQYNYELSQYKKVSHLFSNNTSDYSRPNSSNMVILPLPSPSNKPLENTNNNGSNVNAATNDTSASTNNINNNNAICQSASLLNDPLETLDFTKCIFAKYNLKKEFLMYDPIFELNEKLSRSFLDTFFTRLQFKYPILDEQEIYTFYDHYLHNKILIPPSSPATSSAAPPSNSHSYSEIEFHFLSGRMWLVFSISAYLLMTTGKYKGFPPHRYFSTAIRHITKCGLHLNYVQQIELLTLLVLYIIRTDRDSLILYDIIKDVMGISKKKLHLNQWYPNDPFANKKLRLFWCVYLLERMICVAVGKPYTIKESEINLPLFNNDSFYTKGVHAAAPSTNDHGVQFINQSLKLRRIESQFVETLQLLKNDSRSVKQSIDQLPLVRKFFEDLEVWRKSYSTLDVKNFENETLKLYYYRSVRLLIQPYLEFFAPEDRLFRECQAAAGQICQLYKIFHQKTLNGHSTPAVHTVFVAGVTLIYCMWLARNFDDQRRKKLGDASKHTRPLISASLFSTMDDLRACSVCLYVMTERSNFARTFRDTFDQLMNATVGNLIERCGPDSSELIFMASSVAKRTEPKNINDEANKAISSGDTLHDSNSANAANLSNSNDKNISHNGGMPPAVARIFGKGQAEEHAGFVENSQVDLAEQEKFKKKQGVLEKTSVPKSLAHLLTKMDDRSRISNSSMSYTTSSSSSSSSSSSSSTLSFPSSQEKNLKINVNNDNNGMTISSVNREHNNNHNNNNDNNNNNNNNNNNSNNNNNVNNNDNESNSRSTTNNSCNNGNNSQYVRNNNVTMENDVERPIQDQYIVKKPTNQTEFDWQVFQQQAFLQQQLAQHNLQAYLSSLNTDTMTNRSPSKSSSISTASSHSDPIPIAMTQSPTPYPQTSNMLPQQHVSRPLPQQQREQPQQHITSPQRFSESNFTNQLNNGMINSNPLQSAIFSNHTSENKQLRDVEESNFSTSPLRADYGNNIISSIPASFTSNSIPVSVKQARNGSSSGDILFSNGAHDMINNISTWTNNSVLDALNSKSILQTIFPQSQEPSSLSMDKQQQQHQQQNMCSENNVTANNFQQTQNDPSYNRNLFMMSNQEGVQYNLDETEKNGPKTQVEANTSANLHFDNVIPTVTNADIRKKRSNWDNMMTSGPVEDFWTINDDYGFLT
Procedure: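 Universal 'all 10-mer' protein binding microarrays (Agilent AMADID 015681) probed with GST-tagged S. cerevisiae TFs (full-length or DBD) made by in vitro transcription/translation (PURExpress), about 100-200 nM. Bound TF was detected with fluorescent anti-GST. Each ungapped 8-mer (which stands for itself and its reverse complement) is scored by the PBM enrichment score (E-score), a modified Wilcoxon-Mann-Whitney statistic from -0.5 to +0.5, computed with the Universal PBM Analysis Suite. Scale: above 0.35 generally sequence-specific binding.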

Row | Sequence | PBM E-score
1 | CGCTCCGA | 0.432
2 | AAGCCGTG | 0.00789
3 | AGCTGGTG | -0.109
4 | CACTCCTG | -0.0899
5 | CTCGCGTC | 0.0578
6 | CCGCGGGC | 0.367
7 | GATACCTA | -0.0272
8 | ATCCAAGG | 0.0179
9 | CACGGAGG | 0.394
10 | GCTCTCCC | -0.0961
11 | CTGGAGAC | -0.222
12 | CTTTCGTA | -0.173
13 | AAGGCCGA | 0.4
14 | CGAGGTCC | 0.333
15 | CTCCGACA | 0.438
16 | ATCTCAGG | -0.0988
17 | CGGCGCCA | 0.214
18 | CTCCCGGC | 0.356
19 | GAGCACGC | -0.106
20 | TCCGCGGA | 0.44
21 | ATCCGGAC | 0.424
22 | CTTTCGGC | 0.239

Row | Sequence | PBM E-score
23 | AATATGAA | 0.0372
24 | GCTCGGAC | 0.382
25 | GGGATATA | 0.151
26 | CGGATTAA | 0.39
27 | ACAGGAGC | -0.0789
28 | CCCCAGAA | 0.00338
29 | GGGAGTAA | 0.0663
30 | TGCCGGCA | 0.347
31 | CTCTTGGC | -0.239
32 | CCGTCGGC | 0.366
33 | ACGTGGAT | -0.233
34 | TACCGGTA | 0.246
35 | ATTTGTCA | -0.182
36 | CAGGTTGG | -0.138
37 | CACGCGGA | 0.379
38 | TCACCGAA | 0.178
39 | ATTATAGC | -0.086
40 | CGGAGAGC | 0.389
41 | ATGCTGGC | -0.147
42 | AGCCGCAT | 0.105
43 | CGTCGGAC | 0.397
44 | CGGCTGGA | 0.0769

Row | Sequence | PBM E-score
45 | AAGCCACG | -0.0652
46 | GCCGGCAA | 0.391
47 | CCGGACGC | 0.364
48 | ACGACGGA | 0.301
49 | AGGAGAAC | -0.00067
50 | CTTGGAGA | -0.0088
51 | GAACGATC | 0.041
52 | ACCGCGAC | 0.0815
53 | ACCTAGCT | -0.1
54 | TCGGAGAA | 0.465
55 | ACATTGGG | -0.122
56 | CTCCGAGC | 0.439
57 | ACCAGGGC | -0.178
58 | CCGATTTC | 0.303
59 | ACTCCGTC | 0.459
60 | ACATTGAG | -0.114
61 | CGGAGCCA | 0.402
62 | ACGCGGAT | 0.23
63 | ATCCGCAG | 0.259
64 | GCTTGTTA | 0.0864
65 | GTCCCGCA | 0.163
66 | AGTCGGAG | 0.41

Row | Sequence | PBM E-score
67 | CCGCGCGA | 0.216
68 | GCCGGCCC | 0.248
69 | CAGCCACC | 0.0671
70 | ATGCAGAA | -0.16
71 | ACACGGAT | 0.199
72 | CCTTTGAC | -0.121
73 | GGGGATTA | 0.175
74 | CATTGTCC | 0.314
75 | CTCAGGAC | -0.159
76 | AGATCCGG | 0.41
77 | GTGCCTTA | -0.129
78 | CGCGGATA | 0.32
79 | AACTATCC | 0.0243
80 | AGTGGGAT | -0.00431
81 | CGGGCTGC | 0.118
82 | CTCAGAAA | -0.257
83 | AAATCAGT | 0.0231
84 | CAGAGTCC | 0.0837
85 | AAAAGCCT | -0.224
86 | ATGAGGAG | -0.132
87 | GGCTCCAA | -0.0143
88 | CGTGCATC | -0.152
